Screen size: about 96,000 compounds; about 20,000 (21%) were called active. Not all results are given here. Values without a mark were called inactive.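 How the source made its calls: active means CYP2C19 inhibition above a set limit at 5 µM in the primary screen (cut at about 50% in these data); inactive means the rest.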

The target of the test is Cytochrome P450 2C19 (Homo sapiens) (UniProt P33261). The experiment in a line: blockers of cytochrome P450 2C19 activity – biochemical, luminescence, ADME assay, primary screen (AID 778).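 Further: plate controls were negative control wells for no effect and 2.5 mM tranylcypromine positive control for full effect.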 Particulars: CYP2C19 Supersomes, luciferin-H EGE luminescence, 30 min; at 5 µM; stronger effect = higher value.
Sequence of Cytochrome P450 2C19 (Homo sapiens) (P33261 whole entry, looked up): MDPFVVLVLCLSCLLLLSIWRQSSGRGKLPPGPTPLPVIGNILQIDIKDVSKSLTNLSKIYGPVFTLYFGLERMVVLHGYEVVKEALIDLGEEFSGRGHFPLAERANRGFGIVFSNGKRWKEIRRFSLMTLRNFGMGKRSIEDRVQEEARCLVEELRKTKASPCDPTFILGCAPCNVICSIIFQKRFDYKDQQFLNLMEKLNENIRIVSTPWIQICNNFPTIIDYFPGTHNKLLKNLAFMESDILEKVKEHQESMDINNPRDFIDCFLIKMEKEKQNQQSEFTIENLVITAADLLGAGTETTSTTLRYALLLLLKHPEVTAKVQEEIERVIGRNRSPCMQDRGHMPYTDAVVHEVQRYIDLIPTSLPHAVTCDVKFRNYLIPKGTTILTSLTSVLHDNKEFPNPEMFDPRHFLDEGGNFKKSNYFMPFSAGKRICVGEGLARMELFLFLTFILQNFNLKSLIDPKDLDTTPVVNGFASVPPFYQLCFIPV
The term inhibition denotes the change of the read-out against control, counted positive when it falls. As to `O=C(CCCCn1c(=O)[nH]c2ccccc2c1=O)NCc1ccc2c(c1)OCO2`, the inhibition is 28%.

Turning to `CCOC(=O)c1cnc(-c2ccccc2)nc1Oc1ccc(C)cc1`, the inhibition was 35.2%.

On to `O=[N+]([O-])c1ccc(NCCCN2CCOCC2)c(Cl)c1`, for which the inhibition is 52% (active).

Consider `CC(C)(C)n1nc2c(c1NC(=O)c1ccc(S(=O)(=O)N3CCCC3)cc1)CS(=O)C2` (centres undefined), for which the inhibition is 10.7%.

Take `CCCN1C(=O)C(NS(=O)(=O)c2ccc(N)cc2)(C(F)(F)F)C(C(=O)OC)=C1C` (centres undefined): the inhibition is 6.9%.

Turning to `O=C(CN(c1ccc2c(c1)OCCO2)S(=O)(=O)c1ccccc1)Nc1ccc2c(c1)OCO2`, the inhibition is 26.7%.

On to `O=C1CC(NNc2ccccc2)C(=O)N1c1cccc(Cl)c1` (centres undefined), for which the inhibition was 18.7%.

Take `CN(C)/C=C(/C(=O)c1ccc(Cl)cc1)S(=O)(=O)c1ccccc1`: the inhibition was 27.2%.

On to `C/C(=N/NC(=O)c1cc(Cl)ccc1O)C12CC3CC(CC(C3)C1)C2`, for which the inhibition was 0.2%.

In the case of `CCOC(=O)CNC(=O)CSc1nnc(COc2ccc(Cl)cc2)n1CC`, the inhibition is 14.7%.

`CN1OC(COC(=O)c2ccc(Cl)cc2)CC1c1ccccc1` (centres undefined): the inhibition was 74.5% (active).

Consider `CCCOc1ccc(C2NC(=O)NC(c3ccccc3)=C2C(C)=O)cc1OCC` (centres undefined), for which the inhibition was 11%.

In the case of `Cc1cc(C)cc(OCC(=O)NNC(=O)c2cc3ccccc3oc2=O)c1`, the inhibition is 5.4%.

As to `O=C(c1cnn2ccccc12)N1CCc2ccccc21`, the inhibition was 25.2%.

Turning to `Cc1nnc(SCC(=O)Nn2cnnc2)s1`, the inhibition is 4%.

Take `O=C(COC(=O)c1ccccc1SCC(=O)NC1CCCCC1)NC1CCCCC1`: the inhibition was 12.2%.

With `COC(=O)C(CC(=O)Nc1cc(C)ccc1C)Nc1ccccc1OC` (centres undefined), the inhibition is 15.3%.

`CCn1c(=O)c(=O)n(CC)c2cc(S(=O)(=O)N3CCc4ccccc43)ccc21`: the inhibition was 91.3% (active).

`COC(=O)C(NC(C)=O)(Nc1nc2c(s1)CCCC2)C(F)(F)F` (centres undefined): the inhibition is 39.3%.

As to `CSc1ccccc1-c1nnc(-c2ccc(Cl)cc2)o1`, the inhibition was -15.2%.

As for `OCCCN1c2ccccc2Nc2nnc(-c3ccccc3)cc21`, the inhibition is 39.5%.

As for `CCCC(=O)Nc1ccc(Cl)c(NC(=O)c2ccc(Br)o2)c1`, the inhibition was 12.5%.

For the compound `O=C(NCc1cccs1)C1CCN(S(=O)(=O)c2ccc3c(c2)OCCO3)CC1`, the inhibition was 17.6%.

Regarding `O=C(Nc1nccs1)C1CCCN1S(=O)(=O)c1cccc2cccnc12` (centres undefined), the inhibition was 54.2% (active).

On to `O=C(COC(=O)c1ccc(S(=O)(=O)N2CCc3ccccc3C2)cc1)NC(=O)NCc1ccco1`, for which the inhibition was 8.9%.

`O=C(NC1CCCCC1)c1ccc(CNc2c(N3CCOCC3)c(=O)c2=O)cc1`: the inhibition was 9.7%.

With `COc1ccc(CNc2ccc3c(c2)CCC3)cc1OC`, the inhibition is 49.8%.

In the case of `Cn1c(Cc2cccc3ccccc23)nnc1SCC(=O)N1CCN(c2cccc(Cl)c2)CC1`, the inhibition was 12%.

Take `Cc1nc2cc(NC(=O)CSc3nc4c(C)cccc4cc3C#N)ccc2s1`: the inhibition is 6.7%.

`Cc1occc1C(=O)Nc1nnc(C2CCCCC2)s1`: the inhibition is -3.5%.

On to `CCOC(=O)CN1C(=O)C(O)(CC(=O)c2ccccn2)c2ccccc21` (centres undefined), for which the inhibition was 6.5%.

Consider `CC(C(=O)O)N1C(=O)c2cccc3cccc1c23` (centres undefined), for which the inhibition was -13.8%.

Regarding `COc1ccc(-n2nnc3c(=O)n(CC(=O)OCc4ccccc4)cnc32)cc1`, the inhibition was 3.9%.

For `CCOc1cc(C(=O)Nc2ncccn2)cc(OCC)c1OCC`, the inhibition is 7.1%.

In the case of `CCCCOc1ccc(NC(=O)CSCC(=O)OCC)cc1`, the inhibition is 14.3%.

On to `COCCN1C(=O)c2oc3c(C)cc(C)cc3c(=O)c2C1c1cccc(O)c1` (centres undefined), for which the inhibition is 70.6% (active).

In the case of `CC1CN(Cc2nc3c(c(=O)n(C)c(=O)n3C)n2Cc2cccc(Cl)c2)CC(C)O1` (centres undefined), the inhibition was 35.9%.

In the case of `COc1ccc(OCCCC(=O)Nc2nnc(C3CCCO3)s2)cc1` (centres undefined), the inhibition was 34.1%.

Regarding `c1ccc(CCc2nc(-c3ccncc3)no2)cc1`, the inhibition is 97.5% (active).

On to `CCCc1cc(=O)[nH]c(SCC(=O)c2cc(C)n(CCC)c2C)n1`, for which the inhibition was 29.3%.

`CSCCC(Nc1nc2ccccc2s1)C(=O)O` (centres undefined): the inhibition is 12.6%.

As for `CCOC(=O)c1cnc2sccn2c1=O`, the inhibition was -11.8%.

As for `O=C(O)c1cc2ccccc2c(=O)s1`, the inhibition was 15.6%.

Turning to `CC(=O)Nc1ccc(S(=O)(=O)Nc2cccc(NC(=O)C(C)(C)C)c2)cc1`, the inhibition was 32.2%.

As to `CCC(C(=O)Nc1ncccn1)(C(F)(F)F)C(F)(F)F`, the inhibition is -8.1%.

As for `CC(Oc1ccc(Cl)cc1Cl)C(=O)/C=C/N(C)C` (centres undefined), the inhibition is 60.1% (active).

Take `CCOc1ccc(/C(O)=C2/C(=O)C(=O)N(Cc3cccnc3)C2c2ccc(N(C)C)cc2)c(C)c1` (centres undefined): the inhibition is 3.8%.

In the case of `CCOc1ccc(S(=O)(=O)N2CCCCCC2)c2ccccc12`, the inhibition is 32.3%.

For the compound `COCCn1c(-c2ccc(OC)c(OC)c2)nc2ccccc21`, the inhibition was 0.9%.

`Cc1ccc(S(=O)(=O)NCc2nc3ccccc3c(=O)n2N)cc1`: the inhibition is -4%.

Consider `CCCc1nnc(NC(=O)c2cccs2)s1`, for which the inhibition is 7.8%.

In the case of `CC(=NCc1ccco1)C1=C(O)c2ccccc2C1=O`, the inhibition is 81.8% (active).

With `Cc1cc(C)cc(N(CC(=O)Nc2c(C)n(C)n(-c3ccccc3)c2=O)S(C)(=O)=O)c1`, the inhibition is 63.2% (active).

With `O=c1cccc(-c2ccc(Br)cc2)o1`, the inhibition is -9.6%.

As for `O=c1[nH]c(CSc2ncc(-c3ccc(F)cc3)n2Cc2ccco2)nc2ccccc12`, the inhibition was 32%.

On to `NC(=O)c1ccsc1NC(=O)c1ccco1`, for which the inhibition is 38.9%.

Consider `NC(=O)C1CCN(C(=O)c2ccc(-c3ccccc3)cc2)CC1`, for which the inhibition is 9.6%.

Consider `CCCCSc1nnc(-c2ccc(NC(=O)CC)cc2)n1C`, for which the inhibition is 21.4%.

For the compound `O=C(Nc1ncc2c(n1)-c1ccccc1OC2)c1ccc(Cl)cc1`, the inhibition was 12.7%.

For the compound `Cc1ccc(C(CC(=O)O)Nc2nc(N3CCCCC3)nc(N3CCCCC3)n2)cc1` (centres undefined), the inhibition is 11.1%.

For the compound `Cc1cccc(S(=O)(=O)CC(=O)Nc2nc(-c3ccccc3)cs2)c1`, the inhibition was 35.4%.

`CN(C(=O)CSc1nnc(N)s1)c1c(N)n(Cc2ccccc2)c(=O)[nH]c1=O`: the inhibition was -3.1%.

`CSCCC(NC(=O)C1CCC(C)CC1)C(=O)NCc1ccco1` (centres undefined): the inhibition is 8.2%.

In the case of `CCN(CC)CCNC(=O)CCCCCn1c(=O)[nH]c2cc(C(=O)OC)ccc2c1=O`, the inhibition is 0%.

Turning to `CCC1(C)Cc2c(sc3nc(SC)nc(N)c23)CO1` (centres undefined), the inhibition was 80.9% (active).

Take `C=CCSc1nc2ccccc2[nH]1`: the inhibition was 66% (active).

With `CCN(CC)C(=O)CSc1nc2ccccc2n1CC(=O)N1CCN(c2ccccc2OC)CC1`, the inhibition is 27%.

Regarding `Cc1[nH]nc(-c2ccc(OCc3cnn(-c4ccccc4)c3)cc2O)c1Oc1ccc(Cl)cc1`, the inhibition is 20.9%.

As to `Cc1ccc(-c2noc(CC(c3ccccc3)c3ccccc3)n2)cc1`, the inhibition is 19.9%.

As to `CC1(C)NC(=O)N(CCCCSc2ccc(Cl)cc2)C1=O`, the inhibition is 87.5% (active).

For the compound `CC1(C)CC(=O)C(C=NCCC2=CCCCC2)=C(O)C1`, the inhibition was 9.5%.

For the compound `CCOC(=O)c1c(NC(=O)c2cccs2)sc(C)c1C`, the inhibition is -10.4%.

For `CC1CCc2c(sc(NC(=O)c3ccc(Cn4cc(Br)cn4)o3)c2C(N)=O)C1` (centres undefined), the inhibition was 28.9%.

Take `CC(C)(C)n1c(=O)[nH]c2c(c1=O)CCC2`: the inhibition is -16.7%.

Turning to `CCCn1nnc2sc3c(c2c1=O)CCC(C)C3` (centres undefined), the inhibition was 28.3%.

With `Cc1ccc2nc(-c3ccccc3)cc(C(=O)O)c2c1`, the inhibition is -3.4%.

`O=C(CN1CCN(C2CCCCC2)CC1)Nc1ccccc1N1CCCCC1`: the inhibition was 1.2%.

Turning to `COc1cccc(NC(=O)Cc2ccc(C)cc2)c1`, the inhibition was 57.1% (active).

With `CCOC(=O)c1cc2n(c1C)-c1ccccc1C2=O`, the inhibition is 17.8%.

Regarding `CCCC(=O)Nc1cccc(-c2cn3ccsc3n2)c1`, the inhibition was -11.8%.

`CCCOc1ccc(N2CC(C(=O)Nc3ccccn3)CC2=O)cc1` (centres undefined): the inhibition was -18.5%.

For the compound `CC1=Nn2c(nnc2-c2ccccc2)SC1`, the inhibition is -2%.

As for `CCOC(=O)Nc1ccc(S(=O)(=O)N(C)C(C)C)cc1`, the inhibition is 19.6%.

On to `O=C(CN1CCN(c2ccccn2)CC1)NC1CCCCC1`, for which the inhibition was 6.6%.

In the case of `COC(=O)[C@@H](NC(=O)NCc1cccc(OC)c1)C(C)C`, the inhibition is 5.8%.

Turning to `COc1ccc(-n2nnnc2SCC(=O)c2ccc(OC)c(OC)c2)cc1`, the inhibition was 66.5% (active).

Take `Cn1c(=O)n(C)c2cc(/C=N/NC(=O)c3cccc(Br)c3)ccc21`: the inhibition is 6.4%.

As for `c1ccc2c(CSCc3nc4ccccc4[nH]3)cccc2c1`, the inhibition is 89.3% (active).

Turning to `O=C(Cn1nnc2ccccc2c1=O)Nc1cc(C(F)(F)F)ccc1N1CCOCC1`, the inhibition is 31%.

As to `CC(C)Cc1oc(C(=O)O)cc1CN`, the inhibition is 4.2%.

In the case of `COc1cccc(/C=N/NC(=O)c2cccc([N+](=O)[O-])c2)c1OS(=O)(=O)c1ccc(C)cc1`, the inhibition was 1.4%.

Regarding `Nc1ccc(Oc2ccc(Cl)cc2)cc1`, the inhibition is 85.1% (active).

In the case of `O=C(CSC1=Nc2ccccc2C2=NC(CC(=O)NCc3ccco3)C(=O)N12)NCc1ccco1` (centres undefined), the inhibition was 10.6%.

For `O=S(=O)(O)CCN1CCOCC1`, the inhibition was 2.1%.

For `COC(=O)Nc1ncc(CN2C(=O)c3ccccc3C2=O)s1`, the inhibition was 8.1%.

As for `CCOC(=O)N1CCN(C(=O)Cc2ccc(-n3c(=S)[nH]c4ccccc4c3=O)cc2)CC1`, the inhibition is 17.9%.

For `c1cnc(Nc2nc(-c3ccc4ccccc4c3)cs2)nc1`, the inhibition is -3.4%.

As for `O=S(=O)(c1cnccc1N1CCN(/N=C/c2ccc(Br)cc2)CC1)N1CCCCC1`, the inhibition was -12%.

As for `CNS(=O)(=O)c1cnccc1N1CCN(c2cccc(C)c2)CC1`, the inhibition is 78.6% (active).

For the origin of these results see PubChem BioAssay AID778 (Sanford-Burnham Center for Chemical Genomics, 2007).
